Sampled rows, rich in hits. Any-hit rate of the full collection: about 5%.
LmPK inhibitor: qHTS Assay for Inhibitors of Leishmania Mexicana Pyruvate Kinase (LmPK). Q27686. purified LmPK, Kinase-Glo ATP luminescence, 1 h. Potency, µM (top dose mostly 57.5 µM), inactives show top-dose activity change, negative = inhibition, actives largely listed as inhibitors. 0.37% of 290,000 active; further: potency means the concentration at half of the fitted maximal effect
Target sequence (Q27686 whole entry, looked up): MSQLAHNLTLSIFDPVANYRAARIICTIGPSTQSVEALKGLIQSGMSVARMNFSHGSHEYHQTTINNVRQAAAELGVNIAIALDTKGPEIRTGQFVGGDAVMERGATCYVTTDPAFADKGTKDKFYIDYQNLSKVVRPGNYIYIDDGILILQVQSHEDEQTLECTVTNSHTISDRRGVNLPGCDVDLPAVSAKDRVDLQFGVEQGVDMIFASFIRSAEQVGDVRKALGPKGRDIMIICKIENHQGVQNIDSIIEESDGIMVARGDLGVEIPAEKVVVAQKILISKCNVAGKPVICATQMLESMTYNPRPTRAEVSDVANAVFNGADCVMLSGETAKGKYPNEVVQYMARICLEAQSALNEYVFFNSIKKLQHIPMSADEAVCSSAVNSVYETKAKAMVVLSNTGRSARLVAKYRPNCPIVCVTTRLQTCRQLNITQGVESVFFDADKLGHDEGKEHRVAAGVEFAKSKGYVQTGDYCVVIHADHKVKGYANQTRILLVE
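0.1 nM LmPK, 0.5 mM PEP, 0.1 mM ADP; 50 mM imidazole pH 7.2, 7 mM MgCl2, 50 mM KCl; 1 h RT. Kinase-Glo luminescence readout, normalized to no-enzyme (full inhibition) and uninhibited wells.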
Tb PYK inh: qHTS of Trypanosoma Brucei Inhibitors. pyruvate kinase (Trypanosoma brucei), Q57TT1. 0.12% of 410,000 active. Potency, µM (titrated, usually from 76.8 µM), inactives show top-dose activity, negative = inhibition, actives largely listed as inhibitors. TbPYK enzyme, Kinase-Glo Plus ATP luminescence, 45 min; further: potency means the concentration at half of the fitted maximal effect; nearly all actives have a fitted effect of over 50% in size
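Activity of T. brucei pyruvate kinase was followed by Kinase-Glo Plus luminescence after the enzyme reacted 45 min at room temperature with 130 uM ADP (final) and substrate. Test compounds were added before ADP at multiple concentrations.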
VACV Venus inh: qHTS for Stage-Specific Inhibitors of Vaccinia Orthopoxvirus: Venus Reporter Primary qHTS | Vaccinia virus Venus reporter expression, fluorescence | Potency, µM (doses to about 36.5 µM), inactives show top-dose activity change, negative = inhibition, usual class: inhibitors | 0.46% of 330,000 active | AID 720580, 2013; calls by dose curve; tested in A549 cells; further: potency means the concentration at half of the fitted maximal effect; nearly all actives have a fitted effect of over 30% in size
VACV mCherry inh: qHTS for Stage-Specific Inhibitors of Vaccinia Orthopoxvirus: mCherry Reporter Primary qHTS; Potency, µM (highest dose often 36.5 µM), inactives show at the highest dose activity change, negative = inhibition, hits mostly inhibitors; 0.63% of 310,000 active; Vaccinia virus mCherry reporter infection, fluorescence; calls by dose curve; tested in A549 cells; further: potency means the concentration at half of the fitted maximal effect; nearly all actives have a fitted effect of over 35% in size
HCMV antiviral: qHTS Assay for inhibitors of the human cytomegalovirus (HCMV); HFF cells, HCMV-luciferase reporter, 72 h; active compounds read low; activity change, negative = inhibition, % at 57.5 µM; 4.5% of 410,000 active; AID 1259415, 2018; in the data active means activity change below about -60%; inconclusive means no clear call, values can overlap the other calls; inactive means above about -39%
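Screen run at 2 compound doses on HFFs infected with reporter HCMV, MOI 1 PFU/cell. Luciferase activity from cell lysates at 72 h post infection gave inhibition relative to buffer-only and Salinomycin wells.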
The depositor's hits bear a star; i = inactive; ? = inconclusive; nt = no result given; ! = repeats disagree. Unless noted, the call rests on the fitted dose curve; in most records, active means well fitted curve in the direction sought with a large enough effect; inconclusive means small, poorly fitted or top-dose-only effect, or another doubt; inactive means no such curve, though single readings can be large; an effect the other way counts as inactive or inconclusive. On the % scale 0 is the no-effect control and ±100 the full control effect.

SMILES	LmPK inhibitor	Tb PYK inh	VACV Venus inh	VACV mCherry inh	HCMV antiviral
Clc1ccc(Nc2nc(Nc3ccc(Cl)cc3)nc(N3CCOCC3)n2)cc1	nt	nt	-21.8%	15.7%	nt
CCCCn1c(-c2cccnc2)n[nH]c1=S	-25.3%	?	-2.6%	-12.2%	-22.3
Cc1cc(NC(=O)CCC(=O)NNC(=O)c2ccc(C(C)(C)C)cc2)no1	-4.3%	-8.4%	-15.1%	-14.3%	-74.8*
C=C(CN(C)C)C(=O)c1cc(C)ccc1C	nt	?	7.08µM*	?	-98.9*
CCC(CC)C(=O)Nc1cccc(C(=O)Nc2ccc(S(N)(=O)=O)cc2)c1	4.6%	-1.5%	-9.3%	-6.4%	-29.1
CCCCOc1ccc(C(N)=O)cc1	nt	nt	-17.6%	-14.4%	nt
C=C(C)CSC1=C(C#N)C(c2ccccc2)CC(=O)N1 (stereo unspecified)	nt	-0.9%	-13.8%	-4.2%	?
O=C(CSc1nnc2scc(-c3ccccc3)n12)Nc1nsc(-c2ccc(Cl)cc2)n1	nt	0.0%	0.5%	-7.5%	-72.8*
O=c1c2cc([N+](=O)[O-])ccc2sn1-c1ccccc1	nt	4.47µM*	-17.8%	-5.6%	31.0
COc1ccc(CCn2c3c(c(=O)[nH]c2=O)C(NC(=O)c2ccccc2)(C(F)(F)F)C(=O)N3)cc1OC (stereo unspecified)	nt	0.2%	4.4%	-4.6%	5.6
O=C(Nc1ccccc1N1CCCCC1)c1ccc([N+](=O)[O-])o1	nt	-0.1%	?	12.6µM*	-32.2
Cc1ccc(Nc2nnc(-c3ccc(N4CCOCC4)c([N+](=O)[O-])c3)c3ccccc23)cc1	-2.1%	-1.9%	-9.2%	-1.0%	-88.6*
Cc1cccc(-c2noc(CN(C(=O)c3ccc(C)c(C)c3)C(C)C)n2)c1	nt	-1.0%	8.3%	-0.7%	-94.6*
O=c1ccc2ccccc2c2ccccc12	nt	-2.4%	-5.3%	10.0%	-99.2*
O=c1cccc2c1c1cc[nH]c3ccc(=O)n2c31	nt	3.4%	5.7%	-9.8%	-70.0*
CN(C)c1cc[n+](CC(=O)Nc2ccc([N+](=O)[O-])cc2Cl)cc1	-3.6%	-1.3%	-23.4%	?	-31.9
O=C(Nc1ccc(OC(F)(F)F)cc1)N1CCc2nc(NCc3cccc(Oc4ccccc4)c3)ncc2C1	nt	0.7%	-15.3%	-4.9%	-92.2*
COc1ccc2[nH]c3c(=O)n(CCCCC(=O)N4CCCC4)c(=S)[nH]c3c2c1	2µM*	?	-10.0%	-10.2%	-27.4
Cc1nc(C(F)(F)F)ccc1C(=O)N1CCC1(C)C(=O)NS(=O)(=O)c1ccc(C(C)(C)C)cc1 (stereo unspecified)	nt	-6.9%	-24.0%	-11.2%	-81.2*
O=C(NNC(=O)c1c(F)cccc1F)c1ccccc1OC(F)(F)F	-3.2%	-0.4%	-6.0%	-9.0%	10.3
CC(/C=N/NC(=O)c1cc(-c2ccc(Cl)cc2)nc2ccccc12)=C\c1ccco1	1.5%	1.4%	?	?	-83.2*
COC(=O)c1cc(S(=O)(=O)N2CCOCC2)c(Cl)cc1N1CCOCC1	-0.8%	-5.4%	nt	nt	10.2
Cc1ccc2c(c1)N(CC(=O)NCCCN1CCN(C)CC1)C(=O)CO2	1.3%	-14.4%	-7.0%	-11.9%	-69.1*
Cc1cccc(OCC(=O)Nc2cccc(C(=O)OCc3cc(=O)n4c(C)csc4n3)c2)c1	nt	1.3%	-18.8%	-17.9%	-61.4*
COc1ccccc1/C=C/C1(C(=O)NC2CCCC2)CC(=O)N1c1ccc(F)cc1 (stereo unspecified)	-0.2%	0.6%	nt	nt	-82.9*
SMILES	LmPK inhibitor	Tb PYK inh	VACV Venus inh	VACV mCherry inh	HCMV antiviral
CCN(CC(=O)Nc1ccc2c(c1)OCCO2)C(=O)/C=C/c1ccc([N+](=O)[O-])cc1	nt	4.5%	-18.0%	-21.2%	75.5
CC(C)COC(=O)n1c(SCC(N)=O)nc2ccccc21	0.8%	0.5%	nt	nt	-0.8
O=C(Oc1c(CN2CCOCC2)cc(Cl)c2cccnc12)c1ccccc1	12.9%	0.4%	?	?	-96.5*
CC(C)Oc1ccc(CN=C(N)N=C(N)N)cc1Cl	2.4%	1.3%	-3.8%	?	-74.6*
Cc1ccc(N2CCN(C(=O)C3CCN(c4ncnc5c4nc4n5CCCCC4)CC3)CC2)c(C)c1	nt	-4.8%	-25.0%	-13.5%	-61.5*
COc1ccc(Cl)cc1S(=O)(=O)N1CCN(C(=O)c2n[nH]c(=O)c3ccccc23)CC1	nt	2.8%	?	28.2µM*	-0.2
CC(=O)NC(=S)Nc1ccc(NC(=S)NC(=O)/C=C/c2ccco2)cc1	0.9%	-4.7%	-6.9%	i	-79.3*
O=C(NCC1CCCCC1)c1cccc(S(=O)(=O)NCc2cccnc2)c1	3.3%	-2.9%	-9.6%	-16.3%	-10.6
OC(c1ccc2c(c1)OCO2)c1ncc(-c2ccc(Cl)cc2)[nH]1 (stereo unspecified)	nt	-8.6%	-8.1%	i	61.3
Cc1nc(N2CCN(C(=O)c3ccco3)CC2)nc2c1C(=O)CC(C)C2 (stereo unspecified)	-5.2%	1.8%	-7.5%	-12.4%	-8.6
CCCc1cc(CN(C)C(=O)c2ccc(OC3CCN(C(C)=O)CC3)c(OC)c2)[nH]n1	nt	2.0%	-5.0%	i	-17.2
COc1ccc(OC)c(CC2C(=O)Nc3ccc(Br)cc32)c1 (stereo unspecified)	nt	0.7%	-26.6%	-18.4%	-90.2*
COc1ccc(OC)c2sc(N(CCN(C)C)C(=O)/C=C/c3cccs3)nc12	-11.4%	-2.8%	?	-26.1%	-84.8*
C=CCNc1nc(-c2ccc([N+](=O)[O-])cc2)cs1	-1.8%	12.4%	-23.2%	?	-69.3*
COc1ccc(Cl)c(-c2cc(C(=O)NCc3ccc(C(F)(F)F)cc3)[nH]n2)c1	nt	3.1%	-7.9%	-12.1%	-38.0
Cc1ccc(-c2nnc(N(C)C(=O)c3cccnc3)s2)cn1	-4.0%	-6.3%	4.6%	-6.4%	-6.8
COC(=O)c1c(NC(=O)c2c(OC)cccc2OC)sc2c1C(C(=O)OC)CC2 (stereo unspecified)	-1.1%	1.2%	nt	nt	-64.9*
Clc1ccc(CSc2nccn2Cc2ccccc2)cc1	8.0%	?	nt	nt	?
COc1ccc(-c2csc(N3C(=O)C4C5c6ccccc6C(c6ccccc65)C4C3=O)n2)cc1 (stereo unspecified)	4.7%	-7.2%	-8.7%	i	-62.4*
CCC(C(=O)Nc1ccccc1F)n1nc(C)c2c(C)n(-c3ccccc3)nc2c1=O (stereo unspecified)	0.3%	-4.7%	nt	nt	?
CCOC(=O)C1CCCN(C(=O)c2ccccc2OC(F)(F)F)CC1 (stereo unspecified)	nt	1.6%	-11.0%	27.9%	-23.2
Cc1c(-c2cccc(NC(=O)c3ccco3)c2)nc2ncccn12	1.0%	-0.9%	-13.2%	i	-76.0*
Cc1onc(C(=O)NCc2cccs2)c1[N+](=O)[O-]	0.4%	1.3%	-2.0%	i	7.2
Cc1ccc(NS(=O)(=O)c2cc(NC(=O)c3ccc4c(c3)NC(=O)CS4)ccc2Cl)c(C)c1	0.4%	-20.3%	nt	nt	-94.4*
COc1ccc(Nc2ncc3c(n2)CC(c2ccc(C)cc2)CC3=O)cc1 (stereo unspecified)	0.0%	-1.8%	nt	nt	1.9
Cc1ccc(C(=O)c2cc([N+](=O)[O-])ccc2N2CCOCC2)c(C)c1	7.1%	-8.6%	-10.0%	?	?

Screening results as filed in PubChem BioAssay.
